In all, about 290,000 compounds went through this assay and about 890 (0.31%) were called active. Rule as the data show it: active = inhibition mostly above about 52% (no sharp cut-off); inactive = mostly below about 76%. Shown is part of a subset that was picked to be rich in actives.
Assay: inhibitors of HIV fusion peptide binding, primary screen, biochemical, uHTS, fluorescence dequenching (AID 1986)
Settings: cell-free peptide binding, 30 min, stronger effect = higher value
[1] = measured here: repeat confirmation average inhibition, at 18.6 µM

Structure (SMILES) | inhibition (at 20 µM) | inhibition [1]
CN(C)CCN(C(=O)/C=C/c1cccs1)c1nc2c(F)cc(F)cc2s1 | 56.7% (active) | –
COc1cccc(N2C(=O)C(c3ccccc3)=C(c3nc4ccccc4s3)C2NC(C)=O)c1 (centres undefined) | 0.6% (inactive) | –
CCCc1nc(SC)[nH]c(=O)c1C | -0.9% (inactive) | –
Cc1ccccc1-n1cc(CNCc2c(C(=O)N(C)C)nc3ccc(Cl)cn23)cn1 | -1.3% (inactive) | –
COC(=O)N=Nc1c(O)[nH]c2ccc(Br)cc12 | -0.3% (inactive) | –
Cc1ccc2nc(N/C(=N/S(=O)(=O)c3cccs3)c3ccccc3Cl)sc2c1 | 69.2% (active) | –
CC1CCCN(Cc2c(O)ccc3c2O/C(=C\c2ccco2)C3=O)C1 (centres undefined) | 35.5% (inactive) | –
CCn1cc(C(=O)N2CCCC2)c(=O)c2cc(S(=O)(=O)N3CC(C)CC(C)C3)ccc21 (centres undefined) | 1.1% (inactive) | –
O=C(NC1CCCC1)C(c1cccs1)N(C(=O)c1csnn1)c1ccccc1F (centres undefined) | 0.9% (inactive) | –
CC1=C(C(=O)OCC2CCCO2)C(c2coc3ccc(Cl)cc3c2=O)C2=C(CCCC2=O)N1 (centres undefined) | -0.8% (inactive) | –
COc1ccc(OC)c(/C=N/NC(=O)CNC(=O)c2cccc3ccccc23)c1 | -1.3% (inactive) | –
COc1cc(N2CCCC2)c(OC)cc1/C=C1/NC(=S)NC1=O | 121% (active) | –
O=C(c1ccc(Cl)cc1)c1c[nH]c(C(=O)NNc2ccccc2)c1 | -4.1% (inactive) | –
CCCCNC(=O)Oc1c(Br)cc2sc(=O)oc2c1Br | 54.3% (active) | –
CCCCCCn1c(=O)[nH]c2nc3cc(N)c(C)cc3nc2c1=O | 38.8% (inactive) | –
CCN(CC)c1ccc(/C=N/n2c(C)nc3ccccc3c2=O)cc1 | -0.4% (inactive) | –
Cc1cc2nc(-c3ccc(SCc4ccc(C#N)cc4)nc3)[nH]c2cc1C | 8.6% (inactive) | –
O=C(O)c1cc(-c2ccc(/C=C3\NC(=O)N(c4ccccc4)C3=O)o2)ccc1Cl | 32.2% (inactive) | –
COc1ccc(/C=c2\sc3nc(-c4ccccc4)c(-c4ccccc4)n3c2=O)cc1OC | -0.1% (inactive) | –
CC1=CC(=O)c2ccccc2C1=O | -2.1% (inactive) | –
Cc1ccc(C=C2C(Cl)=C(Cl)C(Cl)=C2Cl)cc1 | 53.9% (active) | –
COc1ccccc1C(=O)NNC(=O)c1cccc(C)c1 | 0.2% (inactive) | –
CC(=O)NS(=O)(=O)c1ccc(N=c2ssc3c2-c2cc(C)c(C)cc2NC3(C)C)cc1 | 51.7% (inactive) | 11.3%

Structure (SMILES) | inhibition (at 20 µM) | inhibition [1]
CC(C)CSC1=NSC2=NC(=O)/C(=C\c3coc4ccccc4c3=O)C(=N)N12 | 148% (inactive) | –
CCN1CCN(Cc2c(O)ccc3c2O/C(=C\C=C\c2ccccc2)C3=O)CC1 | 53.7% (active) | –
CCC1(c2ccccc2)NC(=O)N(CC(=O)Nc2ccc(S(N)(=O)=O)cc2)C1=O (centres undefined) | 1.2% (inactive) | –
CCOC(=O)c1ccc(NC(=O)c2ccc(CN3CCOCC3)cc2)cc1 | -0.8% (inactive) | –
COc1ccc(CC(=O)N/N=C/c2ccc(-c3cccc(C(=O)O)c3)o2)cc1OC | 28.8% (inactive) | –
COc1cc(/C=C2/SC(=Nc3ccc(O)cc3)NC2=O)cc(OC)c1O | -2.4% (inactive) | –
N#CC(C#N)=Cc1ccc(OCC(=O)N2CCOCC2)cc1 | 0.6% (inactive) | –
CCOC(=O)c1ccccc1N1C(=O)C2Sc3[nH]c(=O)sc3C(/C=C/c3ccccc3)C2C1=O (centres undefined) | 31.6% (inactive) | –
CCC1=NN2C(=N)/C(=C\c3cccn3-c3c(C)cccc3C)C(=O)N=C2S1 | 25.7% (inactive) | –
CCOc1cc2c(cc1C=O)OC(C)C2 (centres undefined) | 0.9% (inactive) | –
CCCCc1ccc(-c2csc(/C(C#N)=C/c3ccc(C)o3)n2)cc1 | 0.2% (inactive) | –
O=Cc1ccc(-c2nc3ccccc3s2)o1 | 1.2% (inactive) | –
COc1cc(/C=C(\C#N)c2nc3ccccc3[nH]2)cc(Br)c1OCc1ccccc1 | 6.5% (inactive) | –
O=C(O)CCn1cc(/C=C\C(=O)c2ccc(Cl)cc2)c(-c2cccc(Br)c2)n1 | 60.3% (active) | –
COC(=O)c1cccc(Cn2nnc3ccccc3c2=O)c1 | 0.9% (inactive) | –
Cc1ccc(/C=C(/C#N)C(=O)NC(C)c2ccccc2)o1 (centres undefined) | 3.2% (inactive) | –
Cc1cc2ncc(C(N)=O)cn2n1 | -1.8% (inactive) | –
O=C(NC1CC2CCCC(C1)N2Cc1ccco1)NC12CC3CC(CC(C3)C1)C2 (centres undefined) | 0.1% (inactive) | –
COc1ccccc1-c1c(C(F)(F)F)oc2cc(OCC(=O)Nc3ccccc3C(F)(F)F)ccc2c1=O | 3.1% (inactive) | –
CCCn1nc([N+](=O)[O-])c(C(C#N)c2nc3ccccc3s2)c(Cl)c1=O (centres undefined) | 52.4% (inactive) | 39.3%
CC(C)OC(=O)CSc1nc(C(C)C)nc2ccccc12 | 1.3% (inactive) | –
COc1nc2ccccc2nc1OC | 0.6% (inactive) | –
COc1ccc(-c2csc(NC(=O)c3ccccc3F)n2)cc1 | 0.1% (inactive) | –

Structure (SMILES) | inhibition (at 20 µM) | inhibition [1]
N#C/C(=C\c1ccc(-c2cccc(C(F)(F)F)c2)o1)C(=O)Nn1cnnc1 | 49.6% (inactive) | –
O=C(O)c1ccc(Cl)c2c1C1C=CCC1C(c1ccccn1)N2 (centres undefined) | -3.1% (inactive) | –
CSCc1ccc(C(=O)NC2CC(C)(C)Cc3c2cnn3-c2ccc(F)cc2)o1 (centres undefined) | 1.2% (inactive) | –
CN(C)c1ccc(N=Cc2nc(-c3ccccc3)oc2O)cc1 | 84.5% (active) | 132%
O=C1/C(=C/c2ccco2)Oc2c1ccc(O)c2CN1CCCCC1 | 58.1% (active) | –
Cc1nonc1NC(=O)CSc1cn[nH]n1 | -0.1% (inactive) | –
Cc1cc(/C=C2/C(=N)N3C(=NC2=O)SN=C3S(C)(=O)=O)c(C)n1-c1ccccc1F | 60.2% (active) | –
CCC1(C)Cc2c(sc(NC(=S)NC(=O)c3ccccc3)c2C#N)CO1 (centres undefined) | -2.1% (inactive) | –
O=C(O)CN1C(=O)/C(=C\c2ccccc2OCc2ccc(Cl)cc2)SC1=S | 45.9% (inactive) | –
O=C(O)C(c1ccccc1)N1C(=O)/C(=C/c2cccs2)SC1=S (centres undefined) | 14.3% (inactive) | –
Cc1cccc(CN2CCN(c3nc4nonc4nc3NC3CC3)CC2)c1 | 6.4% (inactive) | –
O=C(O)C1Nc2c(Cl)cc(Cl)cc2C2C=CCC12 (centres undefined) | 80.1% (active) | –
COCCN(CCOC)Cc1c(O)ccc2c1O/C(=C\c1ccc(C)o1)C2=O | 27.4% (inactive) | –
O=C1S/C(=C\c2ccccc2)C(=O)N1CC(O)Cn1c2ccccc2c2ccccc21 (centres undefined) | 0.2% (inactive) | –
CCCc1ccc2oc(C(=O)NCCN3CCCC(O)C3)c(C)c2c1 (centres undefined) | 0.9% (inactive) | –
COc1c2ccccc2c(OC)c2ccccc12 | 1.5% (inactive) | –
O=C1OC(/C=C/c2ccc(Cl)cc2)=NC/1=C/c1ccco1 | 56.5% (active) | –
COc1ccc(Cc2noc(-c3ccccc3)n2)cc1OC | 61.8% (active) | –
Cc1ccc(C(=O)/C=C/c2ccc(-c3ccc(C)cc3)o2)cc1 | 21.5% (inactive) | –
COc1ccc(OC)c(-n2c(=S)[nH]c3cc(C(=O)N4CCC(C(N)=O)CC4)ccc3c2=O)c1 | -0.3% (inactive) | –
COc1c(O)cc2oc(-c3ccc(O)c(O)c3)cc(=O)c2c1O | 20.2% (inactive) | –
Cc1cc(NC(=O)CCCC(=O)N(CC(=O)NC2CCCCC2)c2ccccc2)no1 | -0.7% (inactive) | –
Cc1ccccc1NC(=O)Cn1c(=O)sc2ccccc21 | -1.5% (inactive) | –

Structure (SMILES) | inhibition (at 20 µM) | inhibition [1]
O=C(CSc1nc2ccccc2c(=O)n1Cc1ccco1)N1CCN(c2ccccc2)CC1 | -4.4% (inactive) | –
O=C(O)C(Cc1ccccc1)N1C(=O)/C(=C/C=C/c2ccco2)SC1=S (centres undefined) | 69.2% (active) | –
Cc1ccc(/C=[N+](/C)[O-])cc1 | -1.3% (inactive) | –
COc1ccc(C(=O)c2cc3cccc(OC)c3o2)cc1 | -1% (inactive) | –
O=C(Nc1cccc(-c2nc3cc(Cl)ccc3o2)c1)C1CCCO1 (centres undefined) | 1% (inactive) | –
CCOc1ccc(N(C)C(=O)CCc2nnc3ccc(N4CCC5(CC4)OCCO5)nn23)cc1 | 0.1% (inactive) | –
O=C1O/C(=C/C(=O)N2CCOCC2)c2ccccc21 | 1.9% (inactive) | –
CCC1=NN2C(=N)/C(=C\c3cccn3-c3ccc(Br)cc3)C(=O)N=C2S1 | 12.9% (inactive) | –
Cc1onc(-c2c(Cl)cccc2Cl)c1C(=O)Nc1nccs1 | -1% (inactive) | –
COc1cc(OC)c(OC)cc1CN1CCN(C(=O)CC(C)C)CC1 | -0.6% (inactive) | –
CCOC(=O)C1=C(O)/C(=C/c2ccc(-c3ccccc3C(=O)O)o2)SC1=Nc1ccc(OC)cc1 | 51.8% (active) | –
CC(=O)Nc1sc(/C(C#N)=C\c2cccc(Cl)c2)nc1-c1ccc(C)cc1 | 61.1% (active) | 75.8%
CCc1ccc(CN(C(=O)COc2c(C)cccc2C)C2CCS(=O)(=O)C2)cc1 (centres undefined) | -0.3% (inactive) | –
O=C(COC(=O)c1ccc([N+](=O)[O-])s1)NC(c1ccccc1)c1ccccc1 | 0% (inactive) | –
O=C(CCN1C(=O)S/C(=C/c2ccccc2)C1=O)Nc1ccc(C(=O)O)c(O)c1 | 29.4% (inactive) | –
O=c1cc(C(F)(F)F)nc(-c2cccnc2)[nH]1 | -1.2% (inactive) | –
COc1cc(N2CCCC2)c(OC)cc1/C=c1/sc2nc3ccccc3n2c1=O | -3.3% (inactive) | –
CCOc1cc(/C=N/NC(=O)CN2CCCCC2)ccc1OCc1ccc(Cl)cc1 | -0.7% (inactive) | –
NC(=S)N/N=C/c1ccccc1O | -1.4% (inactive) | –
Cc1ccccc1OCc1nc(-c2ccc(-n3cccc3)cc2)no1 | 3.2% (inactive) | –
COc1ccc2cc(CN(CC3CCCO3)S(=O)(=O)c3ccccc3)c(=O)[nH]c2c1 (centres undefined) | 1.4% (inactive) | –

Source: PubChem BioAssay AID1986 (Sanford-Burnham Center for Chemical Genomics, 2009)
